Assay results: PubChem BioAssay (NCI)
This is part of a sample that, as a whole, favours compounds with a hit. Of some 83,000 tested, about 20% had one in any assay.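 A percent growth of 40 corresponds to 60% growth inhibition; 0 means no net growth; -100 means all cells died. Active threshold: below 10.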 Values without a mark were called inactive. Activity calls are given as the source filed them.

Experiments:
Experiment in all cases: NCI-60 one-dose screen, 48 h (100 = growth as untreated, 0 = no growth, -100 = all killed)
Conditions in all cases: 10 µM unless noted
DU-145 prostate = test system: DU-145 prostate
K-562 leukemia = test system: K-562 leukemia
MALME-3M melanoma = test system: MALME-3M melanoma
MDA-MB-231 breast = test system: MDA-MB-231 breast
RXF 393 renal = test system: RXF 393 renal
SF-268 CNS = test system: SF-268 CNS
SF-295 CNS = test system: SF-295 CNS
UACC-257 melanoma = test system: UACC-257 melanoma
M14 melanoma = test system: M14 melanoma
HCT-15 colon = test system: HCT-15 colon
HT29 colon = test system: HT29 colon
SNB-75 CNS = test system: SNB-75 CNS
SNB-19 CNS = test system: SNB-19 CNS
U251 CNS = test system: U251 CNS
PC-3 prostate = test system: PC-3 prostate
SK-MEL-5 melanoma = test system: SK-MEL-5 melanoma
UACC-62 melanoma = test system: UACC-62 melanoma
LOX IMVI melanoma = test system: LOX IMVI melanoma
SK-MEL-28 melanoma = test system: SK-MEL-28 melanoma

Compound | growth (DU-145 prostate) | growth (K-562 leukemia) | growth (MALME-3M melanoma) | growth (MDA-MB-231 breast) | growth (RXF 393 renal) | growth (SF-268 CNS) | growth (SF-295 CNS) | growth (UACC-257 melanoma) | growth (M14 melanoma) | growth (HCT-15 colon) | growth (HT29 colon) | growth (SNB-75 CNS) | growth (SNB-19 CNS) | growth (U251 CNS) | growth (PC-3 prostate) | growth (SK-MEL-5 melanoma) | growth (UACC-62 melanoma) | growth (LOX IMVI melanoma) | growth (SK-MEL-28 melanoma)
CCn1cc2c(cc1=O)-c1nc3ccccc3c3ccnc(c13)C2=O | 36.6% | 50.6% | 90.1% | 75.1% | 63.5% | 54.3% | 29.9% | 74.2% | 28.9% | 50.2% | 57.3% | 46.9% | 37.4% | 44.6% | 63.5% | 42.8% | 37.9% | 57% | 72.4%
COc1ccc(-c2cc(/C=C3\C(=O)Nc4ccc(Cl)cc43)[nH]n2)cc1 | 72.6% | 24% | 33.4% | 73.9% | 51% | 66.3% | 47% | 51.7% | 44.7% | 36.1% | 11.5% | 49.8% | 71.1% | 34.2% | 67.1% | 37.9% | 40.6% | 35.2% | 61.7%
O=C(NCc1cccc(C(F)(F)F)c1)[C@H](CCC(=O)N1CCN(C2CCCCC2)CC1)N1C(=O)[C@@H](N2C(=O)OC[C@@H]2c2ccccc2)[C@H]1/C(Cl)=C/c1ccccc1 | 60.7% | 31.5% | 47.8% | 33.1% | 52.2% | 31% | 46.5% | 24.9% | 37.9% | 31.8% | 2.23% (active) | 58.5% | 39.4% | 28.1% | 21.7% | -59.5% (active) | 60.3% | 19.9% | 18.6%
COc1cc(C(=O)/C=C/c2c(C)n([O-])c3ccc(C)cc3[n+]2=O)cc(OC)c1OC | 49.3% | 0.289% (active) | 83.8% | 85% | -32.4% (active) | 59% | 110% | 47.7% | 60.1% | 25.9% | 25.3% | 73.2% | 108% | 55.4% | 64.8% | 89% | 54% | 33% | 72.1%
O=C1c2c[n+](Cc3ccccc3)ccc2-c2nc3ccccc3c3ccnc1c23 | -89.5% (active) | -6.85% (active) | -95.7% (active) | -14% (active) | -57.1% (active) | -1.74% (active) | -17.4% (active) | -67.9% (active) | -68.4% (active) | 18.6% | -25% (active) | -80.7% (active) | -72.2% (active) | -77% (active) | -7.15% (active) | -93.9% (active) | -58.5% (active) | -37.1% (active) | -34.3% (active)
C/C(=C(/c1ccc(O)cc1)c1ccc(OCCN2CCCC2)cc1)c1ccccc1 | 78.8% | 2.35% (active) | 8.05% (active) | 49.6% | 42.4% | 63.8% | 44.3% | -29.5% (active) | -53.7% (active) | 34.6% | -10.7% (active) | 46.1% | 73.5% | 35.1% | 48.1% | -65.8% (active) | -29.3% (active) | -50.2% (active) | -40.8% (active)
O=C(/C=C/c1cc2ccccc2[nH]c1=O)/C=C/c1cc2ccccc2[nH]c1=O | 10.1% | 1.78% (active) | -24.8% (active) | -6.36% (active) | -91.8% (active) | -36% (active) | 4.04% (active) | -31.9% (active) | -45.4% (active) | 48.2% | -39.2% (active) | 19.5% | 44.5% | -9.57% (active) | 9.61% (active) | -22.8% (active) | 13.5% | -65.4% (active) | 37.9%
CC(=O)N1CC(Nc2ccc(OC(F)(F)F)cc2)=CC1=O | 27% | 8.54% (active) | 55.7% | 55% | 39.6% | 59.8% | 14.7% | 46.6% | 4.04% (active) | 30.8% | 7.79% (active) | 9.15% (active) | 42.3% | 28.6% | 30.6% | 21.2% | 39.1% | 43.7% | 56.5%
C=C1CCC2C3(C)COC(c4ccccc4Br)OC3CCC2(C)C1C/C=C1/C(=O)OCC1OC(C)=O (centres undefined) | 21.4% | -43% (active) | -44.6% (active) | -37.1% (active) | -57.2% (active) | -13.4% (active) | 27.6% | -41.6% (active) | -36.7% (active) | -36.2% (active) | -46.2% (active) | -25.3% (active) | 102% | -95.9% (active) | -17.1% (active) | -57.1% (active) | -18.4% (active) | -92% (active) | -52.9% (active)
CC(=O)C1=C(O)C=C2Oc3c(C(=O)/C=C/c4cc(Cl)cc(Cl)c4)c(O)c(C)c(O)c3[C@]2(C)C1=O | -3.76% (active) | -16.2% (active) | -62.4% (active) | -30.9% (active) | -40.4% (active) | -21.4% (active) | -18.7% (active) | -19.6% (active) | -32.8% (active) | -35.5% (active) | -23.5% (active) | -39.9% (active) | -24.4% (active) | -29.9% (active) | -21.1% (active) | -89.2% (active) | -71.2% (active) | -54% (active) | -36.1% (active)
NC(=S)N/N=C/c1cc(-c2cccc(N)c2)ccn1 | 28.1% | 14.9% | 15.6% | 57.6% | 34.5% | 21.2% | 9.47% (active) | 29.3% | 1.75% (active) | 23.8% | 34.8% | 35.1% | 42.9% | 16.1% | 58.8% | 8.97% (active) | -2.21% (active) | 15.6% | 52.1%
COc1ccc2nc3cc(Cl)ccc3c(N3CCN(c4nccc(Nc5ccccc5)n4)CC3)c2c1 | 75.2% | 41.5% | 110% | 70.2% | 35% | 61.3% | 78.3% | 82.2% | 60.8% | 33.8% | 54% | 52.8% | 85.2% | 58.5% | 55.9% | 80.4% | 78.9% | 44.3% | 83.5%
CCCCCCCCCCCCCCCCCCSC1=CC(=O)C(OC)=C(OC)C1=O | 113% | 82.2% | 112% | 93.5% | 97.7% | 110% | 97.9% | 90.8% | 74.6% | 98.7% | 107% | 95.1% | 91.9% | 76.4% | 52% | 86.3% | 77% | 45.9% | 97.3%
CC/C=C\C[C@H](F)C/C=C1/C(=O)C=C[C@@H]1C/C=C\CCCC(=O)O | 66.3% | 10.3% | 59.2% | 73% | 75% | 82.3% | 96.2% | 49.7% | 32.1% | 29.4% | 29.5% | 81.4% | 63.5% | 19.2% | 55% | 15.5% | 27.5% | -42.6% (active) | 46.7%
COc1cc(OC)c(/C=C/S(=O)(=O)Cc2cnc(OC)c(N)c2)c(OC)c1 | 1.99% (active) | 9.4% (active) | 67.3% | 11.9% | 45.5% | 38% | 2.57% (active) | 62.4% | 10.1% | 9.83% (active) | 0.841% (active) | 42.1% | 31.3% | 10.5% | 27.8% | -24.8% (active) | 40.1% | 8.96% (active) | 56.2%
O=C1CC(c2nc3ccccc3s2)CN1C1CCCCC1 (centres undefined) | 104% | 96.7% | 90.8% | 86.8% | 107% | 99.1% | 92.9% | 98.6% | 99.1% | 99.7% | 95.4% | 83.7% | 105% | 94.5% | 90.1% | 96.3% | 93.9% | 93% | 101%
